# Laboratory results published in PubChem BioAssay AID2690 (NMMLSC, 2010).
# About 590 (0.18%) of roughly 330,000 compounds were called active.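 Rule for the calls: active = superoxide response under a set limit, about three screen SD below normal (cut at about 65% in these data); inactive = the rest.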 Only a selection was taken, and actives are over-represented in it overall.
# Test: reduction of superoxide in aged yeast, primary screen, HTS (AID 2690);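 note: yeast aged for seven days with compound at 30 °C before DHE staining; 100% = average MFI of all compound-treated wells on the plate with controls excluded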
# Conditions: S. cerevisiae aged cells, superoxide DHE fluorescence; at 10 µM; stronger effect = lower value
row,SMILES,superoxide response (% of plate mean)
1,O=c1o[nH]c(-c2ccccc2)c1N=Nc1c(F)cccc1Cl,105% (inactive)
2,COc1cc(N2C(=O)c3ccccc3C2=O)c(Cl)cc1C(=O)OCC(=O)N1CCOCC1,106% (inactive)
3,Nc1nnn(CC(=O)N/N=C/c2ccc(O)cc2)n1,92.6% (inactive)
4,Cc1cccc2[nH]c(CN(C)C(=O)C3CCC(=O)N(CCc4ccccc4)C3)nc12 (stereo unspecified),102% (inactive)
5,O=C(Nc1cccc(Cl)c1Cl)c1ccccc1NC(=O)C1CC=CCC1C(=O)O (stereo unspecified),64.3% (active)
6,O=C(Nc1ccccc1N1CCCC1)c1ccc2ccccc2c1,59% (active)
7,Cc1ccc(N2CCN(S(=O)(=O)c3ccc(F)cc3)CC2)c(C)c1,106% (inactive)
8,Cc1c2cn[nH]c(=O)c2c(C)n1Cc1ccc(F)cc1,86.5% (inactive)
9,NC(=O)Cc1ccc2c(c1)[nH]c1ccccc12,40.8% (active)
10,COC(=O)c1ccc(S(=O)(=O)c2ccc(C(=O)OC)s2)s1,101% (inactive)
11,CN(C)C(=O)c1coc2nc3ccccc3nc12,90.3% (inactive)
12,Cc1cc(NS(=O)(=O)c2ccc(NC(=O)c3cccc(OC(F)F)c3)cc2)nc(C)n1,103% (inactive)
13,COc1ccc(-c2nc(CS(=O)CC(=O)N3CCc4ccccc4C3)c(C)o2)cc1 (stereo unspecified),92.3% (inactive)
14,COc1cccc(NC(=O)Cn2c3ccc(F)cc3c3nc4n(c(=O)c32)CCS4)c1,82.6% (inactive)
15,CCn1c2ccccc2c2cc(CC(N)=O)ccc21,105% (inactive)
16,CN=C(Nc1cccc(S(=O)(=O)N2CCOCC2)c1)c1ccccc1,96.6% (inactive)
17,COc1ccc(C2=NN(c3nc4ccccc4s3)C(=O)C2)cc1,51% (active)
18,CCC1(CC)C(=O)C2=C3C1[C@H](C(=O)OC)C=C(C(=O)OC)C[C@H]3[C@H]1C(=O)N(Cc3ccccc3)C(=O)[C@H]1[C@H]2C (stereo partly specified),107% (inactive)
19,CCCC1NC(=S)NC(C)=C1C(C)=O (stereo unspecified),92.8% (inactive)
20,OC(c1nc2ccc(F)cc2[nH]1)C(O)c1nc2ccc(F)cc2[nH]1 (stereo unspecified),103% (inactive)
21,COc1ccc(C(CCNCc2ccccc2F)c2ccc(F)cc2)cc1 (stereo unspecified),97% (inactive)
22,CC1(C)CC[C@@]2(C(=O)O)C(C1)C1=CCC3[C@@]4(C)CC[C@H](O)C(C)(C)C4CC[C@@]3(C)[C@]1(C)C[C@H]2O (stereo partly specified),88% (inactive)
23,Cn1c(CSCC(=O)Nc2ccccc2)nnc1SCc1ccccc1,118% (inactive)
24,CC(C)=NN1C(=O)c2ccccc2NC1(C)C,102% (inactive)

row,SMILES,superoxide response (% of plate mean)
1,CCOc1ccc2nc(Cl)c(C3CC(c4ccccc4)=NN3C(=O)c3cccs3)cc2c1 (stereo unspecified),75.7% (inactive)
2,COc1ccc(/C=C/CN2CCCC(C(=O)c3cc(F)ccc3F)C2)cc1 (stereo unspecified),100% (inactive)
3,O=[N+]([O-])c1ccc2c(c1)Nc1nc3ccccc3nc1N2,61.2% (active)
4,Cc1ccc2cccc(S(=O)(=O)N3CCN(c4ccccc4F)CC3)c2n1,61.4% (active)
5,COc1ccc(CNC(=O)Cc2ccc(-c3ccccc3)cc2)cc1OC,98.2% (inactive)
6,CN1CCN(CC(=O)C23CC4CC(CC(C4)C2)C3)CC1,101% (inactive)
7,CCOc1ccccc1NC(=O)C1CCCN(C(=O)Nc2ccccc2)C1 (stereo unspecified),92.4% (inactive)
8,CC(=O)NC1=NN(C(C)=O)C(C)(CCS(=O)(=O)c2ccc(Cl)c(Cl)c2)S1 (stereo unspecified),63.7% (active)
9,O=c1c2cc([N+](=O)[O-])ccc2nc2n1CCC2,108% (inactive)
10,O=C(COc1ccc([N+](=O)[O-])cc1Cl)Nc1ccc2[nH]c(=O)[nH]c2c1,111% (inactive)
11,CCC(C(=O)OCC(=O)Nc1c(Cl)cc(Cl)cc1Cl)c1ccccc1 (stereo unspecified),101% (inactive)
12,C=CCNC(=S)/N=c1/ccccn1Cc1ccccc1,102% (inactive)
13,COCCC(=O)N1CCC(Oc2ccc(C(=O)NCc3ccon3)cc2)CC1,92% (inactive)
14,CC(C)Oc1ccc(C(=O)Nc2cc(=O)n(C)c(=O)n2C)cc1,99.9% (inactive)
15,COc1ccc(NC(=O)c2cc([N+](=O)[O-])ccc2NC(=O)CNC2CCCCC2C)c(OC)c1 (stereo unspecified),111% (inactive)
16,CCCCc1cc(=O)oc2c(C)c(OCC(=O)N3CCC(C(N)=O)CC3)ccc12,81.2% (inactive)
17,COc1ccc2[nH]c(=O)c(CNc3ccc(C)c(C)c3)cc2c1,96.3% (inactive)
18,O=[N+]([O-])/C(N=Nc1ccccc1)=N\Nc1ccccc1,102% (inactive)
19,O=C(CSc1nc2[nH]c(=O)[nH]c(=O)c2s1)Nc1cccc(F)c1,94.1% (inactive)
20,CCOC(=O)C1=CN(Cc2ccc(Br)cc2)S(=O)(=O)N(C)C1C (stereo unspecified),105% (inactive)
21,CC(C)(C)C(=O)NC1CC2CCCC(C1)N2C(=O)Nc1ccccc1F (stereo unspecified),103% (inactive)
22,Cc1cc2oc(=O)cc(-c3ccccc3)c2c(C)c1-c1ccc(OC(F)(F)F)cc1,94.1% (inactive)
23,Cc1ccc2c(cnn2C(=O)CCC(=O)NC2CCCC2)c1,96.7% (inactive)
24,Cc1cc2oc(C(=O)Nc3c(C)n(C)n(-c4ccccc4)c3=O)c(C)c2cc1Cl,43% (active)

row,SMILES,superoxide response (% of plate mean)
1,Cc1ccc(-c2nc(CS(=O)CC(=O)N3CCN(c4ncccn4)CC3)c(C)o2)cc1 (stereo unspecified),63.9% (active)
2,COc1ccc(OC)c(NC(=O)Cc2cccs2)c1,102% (inactive)
3,Cc1ccc(C23CC4CC(CC(C(=O)NCC(=O)O)(C4)C2)C3)cc1,62.1% (active)
4,COc1ccc(-n2nnnc2-c2nc3ccccc3s2)cc1,88.6% (inactive)
5,CC(=O)c1ccc(N2CCN(S(=O)(=O)c3ccc4c(c3)CC(=O)N4C)CC2)cc1,97.6% (inactive)
6,O=C(NC1CCN(Cc2ccccc2)CC1)c1ccc(Oc2cc(Cl)cc(Cl)c2)o1,87.6% (inactive)
7,C/C(=N\NS(=O)(=O)c1ccccc1)c1c(O)cc(C)oc1=O,102% (inactive)
8,O=C(NNC(=O)C1C2CCC(C2)C1C(=O)O)c1ccc(Cl)cc1 (stereo unspecified),97.2% (inactive)
9,CN(C)c1ccc(/C=N\S(=O)(=O)c2ccccc2)cc1,64.7% (active)
10,C/C(N)=C(/C#N)C(=O)COC(=O)C1=NN(c2ccccc2)C(=O)CC1,82.1% (inactive)
11,COc1ccc(C2=Nc3cc(C)ccc3OC2)cc1,99.1% (inactive)
12,C/C(CC(=O)NC(C)c1ccccc1)=N\NC(N)=S (stereo unspecified),105% (inactive)
13,C#CCO[C@@H]1C[C@H](n2cnc3c(=O)[nH]c(NC(=O)C(C)C)nc32)O[C@@H]1CO,101% (inactive)
14,CCOC(=O)CNc1nc(Cl)nc(Nc2ccccc2)n1,114% (inactive)
15,O=C(NNC(=O)c1cc(S(=O)(=O)N2CCCCC2)ccc1Cl)c1ccccc1O,95.4% (inactive)
16,Cc1ccsc1C(=O)OCC(=O)NCCc1ccccc1,92.1% (inactive)
17,CN(C)c1ccc(C=NCCc2ccc(S(N)(=O)=O)cc2)cc1,82.2% (inactive)
18,O=C(CSc1nnnn1C1CCCC1)Nc1ccc2c(c1)OCCO2,98.8% (inactive)
19,Cc1nn(CC(=O)Nc2ccc3c(c2)nc(CN2CCCCC2)n3C)c(=O)c2ccccc12,94.1% (inactive)
20,O=C(Cn1nnc(-c2ccccc2)n1)N/N=C/c1ccc(-c2ccc(Cl)cc2)o1,92.1% (inactive)
21,Cc1cc2ncn(CCCCOc3ccccc3)c2cc1C,80.1% (inactive)
22,Nc1nnn(CC(=O)N/N=C/c2ccccc2)n1,65% (active)
23,Cc1cccc2c1cnn2C(=O)CCC(=O)NC1CCCCC1,82.7% (inactive)
24,COc1cc(CO)ccc1OCC(=O)Nc1cccc2ccccc12,99.9% (inactive)

row,SMILES,superoxide response (% of plate mean)
1,COc1cccc(NC(=O)NCCN2CCCCC2)c1,34.4% (active)
2,COC(=O)c1ccc(NC(=S)Nc2cccc(C)n2)cc1,105% (inactive)
3,CC1CC(C)CN(C(=O)CSc2ccsc2[N+](=O)[O-])C1 (stereo unspecified),155% (inactive)
4,CC(=O)C[C@@H](O)CC(=O)[C@H]1OC(=O)CCCCCCc2ccccc21,62.5% (active)
5,Cc1ccc(S(=O)(=O)NCCC(=O)NC2CCN(Cc3ccccc3)CC2)cc1,93% (inactive)
6,CCCC(C)C(=O)OCC(=O)Nc1c(Br)cc(C)cc1Br (stereo unspecified),65.3% (active)
7,CC[C@@H]1CCCCc2ccccc2[C@@H](C(=O)C[C@H](O)CC(C)=O)OC1=O,98.3% (inactive)
8,CNC(=O)c1cc2c(ccc3ccccc32)oc1=N,90% (inactive)
9,Cc1ccc(-c2nc(CSCC(=O)NC3CCN(Cc4ccccc4)CC3)c(C)o2)cc1,58.7% (active)
10,Cc1ccc(OCC(=O)Nc2ccc(N3CCN(C(=O)c4ccco4)CC3)cc2)c(C)c1,100% (inactive)
11,Cc1ccc(C(=O)O)cc1-c1ccc(/C=C2\SC(=O)N(CC(=O)Nc3ccc4c(c3)OCO4)C2=O)o1,114% (inactive)
12,Cc1ccccc1N1CCN(C2CCCN(C(=O)c3cn4c(C)cccc4n3)C2)CC1 (stereo unspecified),98.9% (inactive)
13,CCN(CC)S(=O)(=O)c1cc([N+](=O)[O-])ccc1NNC(=O)Nc1ccccc1,101% (inactive)
14,COC1=CCC2([N+](=O)[O-])CN(CC(=O)O)CC1([N+](=O)[O-])C2 (stereo unspecified),98.8% (inactive)
15,C=C(C)CNC(=O)c1ccc(OC2CCN(C(=O)COC)CC2)cc1,103% (inactive)
16,CC(=O)NC1=NN(C(C)=O)C(C)(c2ccc(Cl)s2)S1 (stereo unspecified),102% (inactive)
17,C=CCNC(=O)C12CC3CC(C1)CC(C(=O)NCC=C)(C3)C2,96% (inactive)
18,COc1cc(C(=O)NCc2ccc(-n3cccc3)cc2)cc(OC)c1OC,99.9% (inactive)
19,CCCC(C(=O)NCc1ccco1)N(C(=O)CNS(=O)(=O)c1ccccc1)C1CCCC1 (stereo unspecified),101% (inactive)
20,CCN(CC)N=Nc1cccc(NC(C)=O)c1,96.8% (inactive)
21,COc1ccccc1C(=O)N1CCNC(=O)C1CC(=O)Nc1ccc(Cl)cc1 (stereo unspecified),103% (inactive)
22,CC(C)(C)NC(=O)c1cccc(NC(=O)Cc2ccc(Br)cc2)c1,91.5% (inactive)
23,Cc1ccc(-c2noc(CNC(=O)c3ccoc3C)n2)cc1,85% (inactive)
24,CC(C)(C)NC(=O)COc1ccc(CNc2ccc3[nH]c(=O)[nH]c3c2)cc1,60.8% (active)
